Holding throughout (experiment): NCI-60 one-dose screen, 48 h (100 = growth as untreated, 0 = no growth, -100 = all killed)
For one assay, the system named is A549/ATCC NSCLC. Conditions: 10 µM unless noted.
The subject of the next assay is 786-0 renal. The note with it: 10 µM unless noted.
A further assay concerns DU-145 prostate. Conditions: 10 µM unless noted.
A further assay relates to SF-268 CNS. Conditions: 10 µM unless noted.
For the next assay, the system named is SF-539 CNS. Conditions: 10 µM unless noted.
The test system of another assay is HCT-15 colon. Conditions: 10 µM.
Another assay relates to SNB-75 CNS. The note with it: 10 µM unless noted.
Another assay concerns SNB-19 CNS. The note with it: 10 µM unless noted.
For a further assay, the system named is UACC-62 melanoma. The note with it: 10 µM unless noted.
In the next assay the test system is SN12C renal. The note with it: 10 µM unless noted.
For another assay, the system named is TK-10 renal. The note with it: 10 µM unless noted.
A further assay deals with ACHN renal. Conditions: 10 µM unless noted.
A further assay has as its system HL-60(TB) leukemia. The note with it: 10 µM unless noted.
The subject of another assay is OVCAR-8 ovarian. The note with it: 10 µM unless noted.
The test system of the next assay is OVCAR-5 ovarian. The note with it: 10 µM unless noted.
The subject of another assay is OVCAR-3 ovarian. The note with it: 10 µM unless noted.
Another assay relates to NCI/ADR-RES ovarian. Conditions: 10 µM unless noted.
The subject of a further assay is T-47D breast. The note with it: 10 µM unless noted.
The test system of a further assay is MDA-MB-435 melanoma. The note with it: 10 µM unless noted.
Another assay has as its system MCF7 breast. The note with it: 10 µM unless noted.

Results on 8 compounds are retold here after PubChem BioAssay (NCI).

The panel holds about 83,000 compounds, 20% with a hit somewhere; the sample as a whole holds those more often.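 Cells were grown in 96-well plates and exposed to the test compound at a single concentration for 48 hours; results are reported as percent growth, with values below 10 considered active.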 Unmarked numbers belong to inactive results. Active and inactive are the calls of the source.

`CCC[CH2][Sn]([CH2]CCC)([CH2]CCC)[O]C(=O)c1ccc(Cl)cc1Cl`: the growth in the assay with A549/ATCC NSCLC was -79.9% (active); with 786-0 renal it was -91.7% (active); with DU-145 prostate, -98% (active); in the assay on SF-268 CNS it was -95.5% (active); in the assay on SF-539 CNS it was -91.7% (active); with HCT-15 colon it was -82.9% (active). For the same compound, the growth was -93.2% (active) in the assay with SNB-75 CNS; -86.3% (active) in the assay on SNB-19 CNS; -95.4% (active) with UACC-62 melanoma; -83.9% (active) in the assay with SN12C renal; -90.5% (active) in the assay on TK-10 renal; -100% (active) in the assay with ACHN renal. The growth was -32.7% (active) with HL-60(TB) leukemia; -63.6% (active) in the assay on OVCAR-8 ovarian; -95.1% (active) in the assay with OVCAR-5 ovarian; -98.3% (active) in the assay with OVCAR-3 ovarian; -68.6% (active) in the assay on NCI/ADR-RES ovarian; -58.3% (active) in the assay with T-47D breast. For the same compound, the growth with MDA-MB-435 melanoma was -85.4% (active).

As to `N#CC(C#N)=Cc1ccc2ccccc2c1`, the growth is 107% with A549/ATCC NSCLC; 104% in the assay on 786-0 renal; 109% in the assay with DU-145 prostate; 116% in the assay on SF-268 CNS; 107% with SF-539 CNS; 111% in the assay with HCT-15 colon. For the same compound, the growth with SNB-75 CNS was 103%; with SNB-19 CNS it was 106%; with UACC-62 melanoma it was 115%; with SN12C renal it was 111%; with TK-10 renal it was 111%; in the assay on ACHN renal it was 107%. Also, the growth is 96.4% with HL-60(TB) leukemia; 105% in the assay with OVCAR-8 ovarian; 106% with OVCAR-5 ovarian; 117% in the assay with OVCAR-3 ovarian; 108% in the assay on NCI/ADR-RES ovarian; 110% in the assay on T-47D breast. Besides, the growth in the assay with MDA-MB-435 melanoma was 114%; in the assay on MCF7 breast, 103%.

For `CC(C)(C)[Si](C)(C)OC1[C@@H](O[Si](C)(C)C(C)(C)C)[C@@H](CNC(=O)NC(=O)CF)O[C@H]1n1cnc2c(NC(=O)Nc3ccccc3)ncnc21` (stereo not given in full), the growth was 26.2% in the assay with A549/ATCC NSCLC; 61.4% with 786-0 renal; 47.6% in the assay on DU-145 prostate; 26.6% in the assay with SF-268 CNS; 92.6% in the assay on SF-539 CNS; 80.7% in the assay with HCT-15 colon. Besides, the growth in the assay with SNB-75 CNS is 73.8%; in the assay on UACC-62 melanoma it was 76.6%; in the assay with SN12C renal it was 44.3%; in the assay on ACHN renal, 71.8%; with HL-60(TB) leukemia it was 17.3%; in the assay on OVCAR-8 ovarian, 51.4%. The growth is 91.5% with OVCAR-5 ovarian; 19.8% in the assay with OVCAR-3 ovarian; 71% with NCI/ADR-RES ovarian; 71.9% in the assay with T-47D breast; 70.5% with MDA-MB-435 melanoma; 19% in the assay on MCF7 breast.

Consider `CC1([N+](=O)[O-])COP(=O)(Nc2ccc(F)cc2)OC1` (stereo not given), for which the growth in the assay on A549/ATCC NSCLC was 98.5%; in the assay on 786-0 renal, 102%; in the assay on DU-145 prostate, 106%; in the assay with SF-268 CNS it was 99.7%; in the assay with SF-539 CNS it was 103%; in the assay with HCT-15 colon, 104%. Further, the growth in the assay on SNB-75 CNS was 95.6%; in the assay on SNB-19 CNS, 107%; in the assay with UACC-62 melanoma, 109%; in the assay on SN12C renal, 111%; with TK-10 renal it was 95.1%; in the assay on ACHN renal, 98.8%. Also, the growth is 90.4% in the assay on HL-60(TB) leukemia; 101% in the assay on OVCAR-8 ovarian; 106% in the assay on OVCAR-5 ovarian; 104% with OVCAR-3 ovarian; 102% with NCI/ADR-RES ovarian; 82.9% with T-47D breast. Moreover, the values for the growth with MDA-MB-435 melanoma and in the assay with MCF7 breast were 110% and 100%, respectively.

On to `COc1cc(C2CC(=O)Nc3nc(N)[se]c32)c(OC)c2c1OCO2` (stereo not given), for which the growth with A549/ATCC NSCLC was 58.9%; in the assay with 786-0 renal, 105%; in the assay with DU-145 prostate, 103%; in the assay with SF-268 CNS it was 107%; with SF-539 CNS it was 91%; in the assay with HCT-15 colon it was 101%. Besides, the growth in the assay on SNB-75 CNS is 101%; in the assay on SNB-19 CNS, 51.9%; with UACC-62 melanoma it was 99.3%; in the assay with SN12C renal it was 97.3%; with ACHN renal, 99.1%; with HL-60(TB) leukemia, 84.4%. Further, the growth with OVCAR-8 ovarian is 104%; in the assay on OVCAR-5 ovarian it was 108%; with OVCAR-3 ovarian, 114%; in the assay with NCI/ADR-RES ovarian, 109%; with T-47D breast, 89%; with MDA-MB-435 melanoma, 99%. For the same compound, the growth in the assay on MCF7 breast is 94.1%.

As for `CC[C@]12C=CCN3CC[C@@]4(c5ccc(OC)cc5N(C)[C@H]4[C@@](O)(C(=O)OC)[C@@H]1OC(=O)CCCN1CCN(CCCC(=O)O[C@@H]4[C@]5(CC)C=CCN6CC[C@@]7(c8ccc(OC)cc8N(C)[C@H]7[C@@]4(O)C(=O)OC)[C@@H]65)CC1)[C@@H]32`, the growth in the assay on A549/ATCC NSCLC was -81.4% (active); with 786-0 renal, -81.9% (active); in the assay on DU-145 prostate, -90.6% (active); in the assay on SF-268 CNS it was -82.6% (active); in the assay with SF-539 CNS it was -95.5% (active); in the assay with HCT-15 colon, -74.3% (active). Besides, the growth is -94.3% (active) with SNB-75 CNS; -93.9% (active) with SNB-19 CNS; -87.7% (active) in the assay with UACC-62 melanoma; -81.4% (active) with SN12C renal; -87.9% (active) in the assay with TK-10 renal; -83.3% (active) with ACHN renal. The growth in the assay on HL-60(TB) leukemia is -66.6% (active); with OVCAR-8 ovarian, -71.1% (active); in the assay on OVCAR-5 ovarian, -87.8% (active); with OVCAR-3 ovarian, -85.2% (active); in the assay with NCI/ADR-RES ovarian, -40.6% (active); in the assay on T-47D breast, -68.3% (active). Moreover, the growth in the assay with MDA-MB-435 melanoma is -89.3% (active); in the assay on MCF7 breast, -83.8% (active).

In the case of `n1nc(-c2nonc2-c2nn[nH]n2)n[nH]1`, the growth was 95.2% in the assay on A549/ATCC NSCLC; 99% in the assay with 786-0 renal; 103% in the assay with DU-145 prostate; 122% in the assay on SF-268 CNS; 115% in the assay with SF-539 CNS; 106% with HCT-15 colon. In addition, the growth with SNB-75 CNS is 106%; in the assay with SNB-19 CNS it was 105%; in the assay with UACC-62 melanoma, 107%; with SN12C renal it was 102%; in the assay with TK-10 renal, 110%; in the assay on ACHN renal it was 115%. Also, the growth was 105% with HL-60(TB) leukemia; 109% in the assay with OVCAR-8 ovarian; 108% in the assay with OVCAR-5 ovarian; 150% with OVCAR-3 ovarian; 104% in the assay on NCI/ADR-RES ovarian; 105% in the assay on T-47D breast. Besides, the growth with MDA-MB-435 melanoma was 97.7%; with MCF7 breast, 101%.

As for `CCN1CC2(CN(CC)C1=S)C(=O)NC(=O)NC2=O`, the growth in the assay with A549/ATCC NSCLC was 99.9%; in the assay with 786-0 renal it was 90.3%; with DU-145 prostate, 97.6%; with SF-268 CNS, 95.1%; with SF-539 CNS, 107%; in the assay with HCT-15 colon it was 99.9%. For the same compound, the growth with SNB-75 CNS is 95.8%; in the assay with SNB-19 CNS, 107%; with UACC-62 melanoma, 101%; with SN12C renal, 107%; in the assay with ACHN renal it was 99%; in the assay with HL-60(TB) leukemia, 83.3%. Besides, the growth in the assay on OVCAR-8 ovarian was 101%; with OVCAR-5 ovarian, 114%; in the assay with OVCAR-3 ovarian it was 107%; with NCI/ADR-RES ovarian, 97.4%; with T-47D breast, 90.4%; in the assay with MDA-MB-435 melanoma, 103%. In the assay with MCF7 breast, the growth was 92.5%.
